Experimental data from PubChem BioAssay (NCI).
Compounds without any hit were thinned out: in the full panel of roughly 79,000, 15% have a hit. Active and inactive are the calls of the source. Rule as the data show it: active = growth inhibition above about 70%; inactive = the rest.

Key:
[1] = NCI Yeast Anticancer Drug Screen. Data for the rad50 strain (AID 155);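 also: 0% = growth of vehicle-only cultures of the same strain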; settings: S. cerevisiae rad50 strain growth inhibition, active compounds read high
Summary of the method: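 Growth of the mutant yeast was measured after compound exposure and referenced to vehicle-treated cultures.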

[2] = NCI Yeast Anticancer Drug Screen. Data for the mec2-1 strain (AID 157); settings: S. cerevisiae mec2-1 strain, active compounds read high
Summary of the method: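 Yeast mec2-1 mutant treated with compound. Readout: growth inhibition vs vehicle controls.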

[3] = NCI Yeast Anticancer Drug Screen. Data for the sgs1 mgt1 strain (AID 161);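 also: 0% = growth of cultures given vehicle only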; settings: S. cerevisiae sgs1 mgt1 strain, active compounds read high
Summary of the method: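 Test agents were incubated with a DNA-repair-mutant yeast strain. Growth was then read and compared against vehicle-treated controls.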

[4] = NCI Yeast Anticancer Drug Screen. Data for the cln2 rad14 strain (AID 165);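 also: 0% = growth equal to vehicle treated cultures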; settings: S. cerevisiae cln2 rad14 strain, active compounds read high
Summary of the method: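 cln2 rad14 yeast strain; compound exposure; growth inhibition read vs vehicle controls.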

[5] = NCI Yeast Anticancer Drug Screen. Data for the bub3 strain (AID 167); settings: S. cerevisiae bub3 mutant strain, active compounds read high
Summary of the method: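 Whole-cell yeast assay. The mutant strain was incubated with compounds, and growth inhibition was determined by comparison with vehicle-treated cells.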

[6] = NCI Yeast Anticancer Drug Screen. Data for the mlh1 rad18 strain (AID 175); settings: S. cerevisiae mlh1 rad18 strain growth inhibition, active compounds read high
Summary of the method: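 Yeast w/ defined DNA-repair lesions; compound exposure; growth vs vehicle controls → % inhibition.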

[7] = at 5.0 µM (retest, dose inferred, filed as 0.5)
[8] = at 50.0 µM (retest, dose inferred, filed as 5.0)

Measured: growth inhibition

Cn1cc(NC(=O)Nc2cc(C(=O)Nc3cc(C(=O)Nc4ccc5cc(S(=O)(=O)O)cc(S(=O)(=O)O)c5c4)n(C)c3)n(C)c2)cc1C(=O)Nc1cc(C(=O)Nc2ccc3cc(S(=O)(=O)O)cc(S(=O)(=O)O)c3c2)n(C)c1
inactive: [1]; [7] 68% | [2]; [7] 36% | [3]; [7] 69% | [4]; [7] 33% | [5]; [7] 44%
active: [1]; [8] 98% | [1]; at 50.0 µM 91% | [2]; [8] 99% | [2]; at 50.0 µM 93.7% | [3]; [8] 99% | [3]; at 50.0 µM 93.5% | [4]; [8] 99% | [4]; at 50.0 µM 92.7% | [5]; [8] 98% | [5]; at 50.0 µM 92.5% | [6]; [7] 76% | [6]; [8] 98% | [6]; at 50.0 µM 90.8%

Cc1ccc(NS(=O)(=O)c2ccc(C)cc2)cc1
inactive: [1]; [7] -7% | [1]; at 50.0 µM 37.6% | [2]; [7] -8% | [2]; at 50.0 µM 14.1% | [3]; [7] -11% | [3]; at 50.0 µM 26.8% | [4]; [7] -6% | [4]; [8] 68% | [4]; at 50.0 µM 22.4% | [5]; [7] -6% | [5]; at 50.0 µM 28.6% | [6]; [7] -4% | [6]; at 50.0 µM 47.1%
active: [1]; [8] 92% | [2]; [8] 92% | [3]; [8] 92% | [5]; [8] 90% | [6]; [8] 86%

COc1ccc(/C=N/Nc2ccccc2)cc1
active: [1]; [8] 97% | [1]; at 50.0 µM 98.5% | [2]; [8] 85% | [2]; at 50.0 µM 99% | [3]; [8] 97% | [3]; at 50.0 µM 98.9% | [4]; [8] 93% | [4]; at 50.0 µM 98.7% | [5]; [8] 97% | [5]; at 50.0 µM 99% | [6]; [8] 96% | [6]; at 50.0 µM 98.4%
inactive: [1]; [7] 7% | [2]; [7] -12% | [3]; [7] -6% | [4]; [7] -9% | [5]; [7] -17% | [6]; [7] 8%

Cc1ccc(S(=O)(=O)Nc2ccccc2Cl)cc1
inactive: [1]; [7] 11% | [2]; [7] 11% | [3]; [7] 7% | [4]; [7] 6% | [5]; [7] 5% | [6]; [7] 13%
active: [1]; [8] 95% | [1]; at 50.0 µM 94% | [2]; [8] 97% | [2]; at 50.0 µM 77.3% | [3]; [8] 99% | [3]; at 50.0 µM 96.5% | [4]; [8] 96% | [4]; at 50.0 µM 88.5% | [5]; [8] 98% | [5]; at 50.0 µM 94.2% | [6]; [8] 97% | [6]; at 50.0 µM 93.8%

Cc1cc(Br)c(N2C3=C(CC4=C2CCCC4=O)C(=O)CCC3)c(Br)c1
inactive: [1]; [7] 17% | [2]; [7] 7% | [3]; [7] -3% | [4]; [7] 10% | [5]; [7] -10% | [6]; [7] 16%
active: [1]; [8] 90% | [1]; at 50.0 µM 96.8% | [2]; [8] 89% | [2]; at 50.0 µM 97.8% | [3]; [8] 80% | [3]; at 50.0 µM 97.8% | [4]; [8] 94% | [4]; at 50.0 µM 93.5% | [5]; [8] 95% | [5]; at 50.0 µM 98.2% | [6]; [8] 97% | [6]; at 50.0 µM 97.8%

Cc1ccc(C)c(NC(=O)CC2SC(=Nc3ccccc3Cl)NC2=O)c1 (stereo not given)
inactive: [1]; [7] 23% | [1]; [8] 65% | [2]; [7] 24% | [2]; [8] 60% | [2]; at 50.0 µM 58.9% | [3]; [7] 25% | [3]; at 50.0 µM 65.3% | [4]; [7] 23% | [4]; [8] 55% | [5]; [7] 33% | [6]; [7] 31% | [6]; at 50.0 µM 64.5%
active: [1]; at 50.0 µM 79% | [3]; [8] 91% | [4]; at 50.0 µM 78% | [5]; [8] 85% | [5]; at 50.0 µM 75.9% | [6]; [8] 82%

CCNC(=S)NNC(=S)NNc1ccccc1
active: [1]; [8] 98% | [2]; [8] 100% | [3]; [8] 70% | [5]; [8] 77% | [6]; [8] 100%
inactive: [1]; [7] 52% | [1]; at 50.0 µM 41.3% | [2]; [7] 63% | [2]; at 50.0 µM 38.5% | [3]; [7] 31% | [3]; at 50.0 µM 66.8% | [4]; [7] 45% | [4]; [8] 63% | [4]; at 50.0 µM 3.85% | [5]; [7] 36% | [5]; at 50.0 µM 60.5% | [6]; [7] 47% | [6]; at 50.0 µM 38.5%

COc1ccc(C(=O)C(CCC(=O)/C=C/c2ccccc2)S(C)(=O)=O)cc1 (stereo not given)
inactive: [1]; [7] 8% | [1]; [8] 10% | [1]; at 50.0 µM 9.25% | [2]; [7] -12% | [2]; [8] 15% | [2]; at 50.0 µM 3.5% | [3]; [7] 5% | [3]; [8] 13% | [3]; at 50.0 µM 17.2% | [4]; [7] 2% | [4]; [8] -8% | [4]; at 50.0 µM 39.9% | [5]; [7] -7% | [5]; [8] 6% | [5]; at 50.0 µM 0.7% | [6]; [7] 0% | [6]; [8] -5% | [6]; at 50.0 µM 2.4%

CCOP(=O)(C=C=C1CCC2[C@@H]3CCc4cc(OC)ccc4C3CC[C@]12C)OCC (stereo not given in full)
active: [1]; [8] 97% | [1]; at 50.0 µM 97.7% | [2]; [8] 99% | [2]; at 50.0 µM 98.3% | [3]; [8] 98% | [3]; at 50.0 µM 98% | [4]; [8] 98% | [4]; at 50.0 µM 97.8% | [5]; [8] 98% | [5]; at 50.0 µM 98% | [6]; [8] 98% | [6]; at 50.0 µM 98%
inactive: [1]; [7] 5% | [2]; [7] -1% | [3]; [7] 3% | [4]; [7] 1% | [5]; [7] 13% | [6]; [7] -7%

CC1(C)CC([P+](c2ccccc2)(c2ccccc2)c2ccccc2)=NN1
active: [1]; [8] 91% | [1]; at 50.0 µM 76.2% | [2]; [8] 84% | [2]; at 50.0 µM 77.5% | [3]; [8] 89% | [3]; at 50.0 µM 79.5% | [4]; [8] 81% | [5]; [7] 71% | [5]; [8] 91% | [5]; at 50.0 µM 83.5% | [6]; [8] 83% | [6]; at 50.0 µM 79.5%
inactive: [1]; [7] 66% | [2]; [7] 41% | [3]; [7] 60% | [4]; [7] 48% | [4]; at 50.0 µM 46% | [6]; [7] 56%
